Drawing on PubChem BioAssay (NCI), this text covers growth for 18 compounds.

Where “and” joins values, the source holds several entries; their conditions need not be identical. Identical values can stand only once. Compounds without any hit were thinned out: in the full panel of roughly 83,000, 20% have a hit.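 Values shown are percent growth following 48 h exposure of cells in 96-well plates to a single concentration of compound; below 10 was considered active.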 Calls of active or inactive are those of the source.

Among the test systems are HCT-15 colon; SNB-75 CNS; SNB-19 CNS; U251 CNS; PC-3 prostate; SK-MEL-5 melanoma; UACC-62 melanoma; LOX IMVI melanoma; SK-MEL-28 melanoma; SK-MEL-2 melanoma; EKVX NSCLC; UO-31 renal; TK-10 renal; ACHN renal; CAKI-1 renal; CCRF-CEM leukemia; MOLT-4 leukemia; SN12C renal; A498 renal.
Common to all, as to experiment: NCI-60 one-dose screen, 48 h (100 = growth as untreated, 0 = no growth, -100 = all killed)
Common to all, as to settings: 10 µM unless noted

For `CC1(C)[C@@H](OC(=O)CCC(=O)O)CC[C@]2(C)[C@H]3C(=O)C=C4[C@@H]5C[C@@](C)(C(=O)O)CC[C@]5(C)CC[C@@]4(C)[C@]3(C)CC[C@@H]12`, the growth is 101% (inactive) and -39.6% (active) in the test with HCT-15 colon; -68.7% (active) in the test with SNB-75 CNS; 102% (inactive) and -3.23% (active) in the test on SNB-19 CNS; 110% (inactive) and -91.2% (active) in the test with U251 CNS; 103% (inactive) and -28.4% (active) in the test on PC-3 prostate; 105% (inactive) and -82.7% (active) with SK-MEL-5 melanoma. The growth in the test on UACC-62 melanoma was 106% (inactive) and -80% (active); in the test on LOX IMVI melanoma it was 104% (inactive) and -50.8% (active); in the test on SK-MEL-28 melanoma it was 105% (inactive) and -66% (active); in the test with SK-MEL-2 melanoma it was 107% (inactive) and -59.9% (active); in the test on EKVX NSCLC, 107% (inactive) and -33.4% (active); in the test on UO-31 renal, 102% (inactive) and -96.1% (active). Moreover, the growth in the test with TK-10 renal is 104% (inactive) and -36.8% (active); with ACHN renal, 103% (inactive) and -79.6% (active); in the test with CAKI-1 renal, 100% (inactive) and -30.4% (active); in the test with CCRF-CEM leukemia, 92.6% (inactive) and -37.2% (active); with MOLT-4 leukemia it was 88.3% (inactive) and -35% (active).

Turning to `Cc1ccc(-c2noc(CC(=O)c3ccc([N+](=O)[O-])cc3)n2)cc1`, the growth in the test on HCT-15 colon was 98.3% (inactive); with SNB-75 CNS, 94.6% (inactive); with SNB-19 CNS, 106% (inactive); with U251 CNS, 96.8% (inactive); in the test with PC-3 prostate, 98.6% (inactive); in the test with SK-MEL-5 melanoma it was 91.6% (inactive). The growth was 91.1% (inactive) with UACC-62 melanoma; 105% (inactive) with SK-MEL-28 melanoma; 110% (inactive) with SK-MEL-2 melanoma; 95.9% (inactive) in the test on EKVX NSCLC; 94.1% (inactive) with SN12C renal; 89.6% (inactive) with UO-31 renal. In addition, the growth with TK-10 renal was 115% (inactive); with ACHN renal it was 103% (inactive); in the test on CAKI-1 renal, 97.1% (inactive); in the test with A498 renal, 86.7% (inactive); in the test with CCRF-CEM leukemia, 96.7% (inactive); with MOLT-4 leukemia, 90.5% (inactive).

Regarding `NC(=S)NS(=O)(=O)c1ccc(N)cc1`, the growth in the test on HCT-15 colon is 96.8% (inactive); in the test with SNB-75 CNS, 93% (inactive); with SNB-19 CNS, 113% (inactive); with PC-3 prostate, 102% (inactive); in the test on SK-MEL-5 melanoma, 101% (inactive); with UACC-62 melanoma, 119% (inactive). For the same compound, the growth in the test with LOX IMVI melanoma is 105% (inactive); in the test with SK-MEL-28 melanoma it was 109% (inactive); in the test with SK-MEL-2 melanoma it was 109% (inactive); in the test on SN12C renal, 109% (inactive); in the test with UO-31 renal it was 88.1% (inactive); with ACHN renal, 96.5% (inactive). The growth in the test with CAKI-1 renal was 94.8% (inactive); with A498 renal, 82.8% (inactive); in the test with CCRF-CEM leukemia, 106% (inactive); in the test with MOLT-4 leukemia it was 101% (inactive).

Take `CC(=N\N=C\c1ccccn1)/C(C)=N/N=C/c1ccccn1`: the growth in the test with UACC-62 melanoma was 86% [100 µM] (inactive) and 54.1% [100 µM] (inactive); in the test with TK-10 renal, 108% [100 µM] (inactive) and 118% [100 µM] (inactive).

Take `C=C1C(=O)O[C@H]2[C@H]1CC/C(COC(=O)NC1CCC(O)CC1)=C\CC[C@@]1(C)O[C@@H]21` (stereo not given in full): the growth is 92.2% (inactive) and 85.3% (inactive) in the test with HCT-15 colon; 100% (inactive) and 99.5% (inactive) with SNB-19 CNS; 91.8% (inactive) and 88.3% (inactive) with U251 CNS; 95.5% (inactive) and 90.6% (inactive) in the test on PC-3 prostate; 90.3% (inactive) and 86.9% (inactive) in the test with LOX IMVI melanoma; 91.2% (inactive) and 86.1% (inactive) with SK-MEL-2 melanoma. Also, the growth in the test with EKVX NSCLC is 72.8% (inactive) and 67.5% (inactive); in the test on UO-31 renal it was 78.9% (inactive) and 70.1% (inactive); with TK-10 renal it was 75.2% (inactive) and 71.5% (inactive); in the test on ACHN renal, 54.3% (inactive) and 45% (inactive); in the test with CAKI-1 renal, 70.3% (inactive) and 64% (inactive); in the test with A498 renal, 105% (inactive) and 101% (inactive). The growth in the test on CCRF-CEM leukemia is 16.1% (inactive) and 12.7% (inactive); in the test with MOLT-4 leukemia it was 69.5% (inactive) and 63.2% (inactive).

Turning to `COC(=O)c1ccc(NC(=O)O/N=C(\Cl)C(C)C)cc1`, in the test on UACC-62 melanoma, the growth was -90.3% [100 µM] (active) and -100% [100 µM] (active).

As for `Cn1c2c(c3ccccc3c1=O)C(=O)c1ccccc1-2`, the growth in the test with UACC-62 melanoma is 27.3% [100 µM] (inactive) and -100% [100 µM] (active).

For the compound `O=C1NC(=O)C2(CCc3ccccc32)N1` (stereo not given), the growth in the test with HCT-15 colon is 104% (inactive) and 108% (inactive); with SNB-75 CNS it was 96.2% (inactive) and 94.1% (inactive); in the test on SNB-19 CNS, 96.2% (inactive) and 103% (inactive); in the test on U251 CNS it was 109% (inactive) and 99% (inactive); in the test with PC-3 prostate it was 133% (inactive) and 88.2% (inactive); in the test on SK-MEL-5 melanoma, 99.4% (inactive) and 108% (inactive). Moreover, the growth in the test on UACC-62 melanoma is 100% (inactive) and 96.7% (inactive); in the test on LOX IMVI melanoma, 103% (inactive) and 95.7% (inactive); with SK-MEL-28 melanoma, 123% (inactive); with SK-MEL-2 melanoma it was 129% (inactive) and 51.4% (inactive); in the test on EKVX NSCLC, 103% (inactive) and 99.9% (inactive); in the test with SN12C renal, 104% (inactive) and 95.1% (inactive). The growth in the test with UO-31 renal is 101% (inactive) and 85.3% (inactive); in the test with ACHN renal, 111% (inactive) and 96.7% (inactive); in the test with CAKI-1 renal, 98.4% (inactive) and 89.7% (inactive); in the test with A498 renal, 94.4% (inactive); in the test with CCRF-CEM leukemia, 118% (inactive) and 94.2% (inactive); in the test with MOLT-4 leukemia it was 101% (inactive) and 83.3% (inactive).

On to `CCN(CC)CCC(CNc1c2ccc([N+](=O)[O-])cc2nc2cc(OC)c(OC)cc12)c1ccccc1` (stereo not given), for which the growth was -29.4% (active) and -71.4% (active) in the test on HCT-15 colon; -95.7% (active) and -97.6% (active) in the test with SNB-75 CNS; -42.9% (active) and -93.8% (active) in the test with SNB-19 CNS; -44.7% (active) and -100% (active) in the test on U251 CNS; -62.6% (active) and -97.1% (active) in the test on PC-3 prostate; -81.8% (active) and -100% (active) in the test on SK-MEL-5 melanoma. Besides, the growth in the test on UACC-62 melanoma was -78.6% (active) and -100% (active); in the test on SK-MEL-28 melanoma, -84.8% (active); with SK-MEL-2 melanoma it was -11.9% (active) and -77.5% (active); in the test with EKVX NSCLC it was -23.6% (active) and -87.3% (active); in the test on UO-31 renal, -73.9% (active) and -99.4% (active); in the test with TK-10 renal it was -4.61% (active) and -89.9% (active). Besides, the growth with ACHN renal is -58.9% (active) and -76.9% (active); in the test with CAKI-1 renal it was 8.78% (active) and -76.1% (active); in the test on A498 renal, -16.9% (active); in the test with CCRF-CEM leukemia, 1.82% (active) and -50.9% (active); in the test on MOLT-4 leukemia, 5.7% (active).

Regarding `CCOC(=O)C(CNc1ccccc1)C(=O)OCC`, the growth with HCT-15 colon is 106% (inactive); in the test on SNB-75 CNS, 77.9% (inactive); in the test with SNB-19 CNS it was 91.2% (inactive); in the test with U251 CNS, 93.5% (inactive); in the test on PC-3 prostate, 98.2% (inactive); in the test on SK-MEL-5 melanoma, 100% (inactive). In addition, the growth in the test with UACC-62 melanoma was 103% (inactive); in the test on LOX IMVI melanoma, 101% (inactive); in the test on SK-MEL-28 melanoma, 103% (inactive); with SK-MEL-2 melanoma, 109% (inactive); with SN12C renal, 105% (inactive); with UO-31 renal, 84.7% (inactive). Further, the growth in the test with TK-10 renal was 106% (inactive); in the test on ACHN renal it was 102% (inactive); with CAKI-1 renal it was 94.9% (inactive); in the test with A498 renal, 98.5% (inactive); with MOLT-4 leukemia, 98.5% (inactive).

Turning to `Cc1ccc(F)cc1NC(=O)O/N=C(\Cl)C(C)C`, the growth in the test with UACC-62 melanoma was 82.6% [100 µM] (inactive) and 60.7% [100 µM] (inactive).

For `Cc1ccc(/C=N/Nc2nncc3ccccc23)s1`, the growth in the test with UACC-62 melanoma is 6.4% [100 µM] (active) and 1.47% [100 µM] (active).

On to `C[C@@H]1CC[C@H]2C(C)(C)[C@H]3C[C@@]12CC[C@@]3(C)O`, for which the growth in the test on UACC-62 melanoma was 80.1% [100 µM] (inactive) and 6.26% [100 µM] (active); with TK-10 renal it was 87.1% [100 µM] (inactive) and 15.8% [100 µM] (inactive).

In the case of `Cc1ccc(NC2=N/C(=C/c3ccccc3)C(Cl)=N2)cc1`, the growth in the test with UACC-62 melanoma is 27.6% [100 µM] (inactive) and 12% [100 µM] (inactive); in the test on TK-10 renal, 82.6% [100 µM] (inactive) and -17.1% [100 µM] (active).

As to `N#Cc1nc(-c2cccc(-c3nc(C#N)c(N)o3)n2)oc1N`, the growth in the test with UACC-62 melanoma was 89.4% [100 µM] (inactive) and 63.8% [100 µM] (inactive); with TK-10 renal, 96.3% [100 µM] (inactive) and 84.9% [100 µM] (inactive).

As to `CCCCCC(O)(CCCCC)CCCCCCCCC1=C(O)c2ccccc2C(=O)C1=O`, the growth in the test with UACC-62 melanoma was -74.8% [100 µM] (active) and -14.4% [100 µM] (active); in the test on TK-10 renal, 0.969% [100 µM] (active) and -7.87% [100 µM] (active).

In the case of `COC(=O)C(C(=O)C(=O)NC1Nc2ccc(C)cc2S1)c1nc2ccc(Cl)cc2[nH]c1=O` (stereo not given), the growth in the test with UACC-62 melanoma was 77.4% [100 µM] (inactive) and 58.3% [100 µM] (inactive); in the test on TK-10 renal, 113% [100 µM] (inactive) and 71.4% [100 µM] (inactive).

`Cc1cc(N(CCC#N)CCC#N)ccc1/C=N/NC(=O)c1cc(Cl)ccc1O`: the growth with UACC-62 melanoma is 46.2% [100 µM] (inactive) and 8.92% [100 µM] (active); in the test on TK-10 renal it was 76.6% [100 µM] (inactive) and 12.3% [100 µM] (inactive).
